# Reference: ChEMBL document CHEMBL3988442, “University of Dundee, Small-Polar-MMV Screening Library” (2021)
# For some assays here: Entries with a potency or affinity are not part of this list.
# Experiments:
# Parameters in all cases: scale not given: direction of the effect not stated beside the values
# [1] = molecular target: Protein translocase subunit SecA (Escherichia coli (strain K12)) (UniProt P10408); experiment: Assay to Identify E. coli SecA ATPase Inhibitors; assay type: functional; settings: 30 µM
# [2] = molecular target: T1, Ubiquitin-activating enzyme e1, putative (Leishmania donovani (strain BPK282A1)) (UniProt E9BSI1); experiment: Leishmania donovani Ubiquitin Activating Enzyme (LdE1); assay type: functional; settings: 30 µM
# T1 sequence (whole entry): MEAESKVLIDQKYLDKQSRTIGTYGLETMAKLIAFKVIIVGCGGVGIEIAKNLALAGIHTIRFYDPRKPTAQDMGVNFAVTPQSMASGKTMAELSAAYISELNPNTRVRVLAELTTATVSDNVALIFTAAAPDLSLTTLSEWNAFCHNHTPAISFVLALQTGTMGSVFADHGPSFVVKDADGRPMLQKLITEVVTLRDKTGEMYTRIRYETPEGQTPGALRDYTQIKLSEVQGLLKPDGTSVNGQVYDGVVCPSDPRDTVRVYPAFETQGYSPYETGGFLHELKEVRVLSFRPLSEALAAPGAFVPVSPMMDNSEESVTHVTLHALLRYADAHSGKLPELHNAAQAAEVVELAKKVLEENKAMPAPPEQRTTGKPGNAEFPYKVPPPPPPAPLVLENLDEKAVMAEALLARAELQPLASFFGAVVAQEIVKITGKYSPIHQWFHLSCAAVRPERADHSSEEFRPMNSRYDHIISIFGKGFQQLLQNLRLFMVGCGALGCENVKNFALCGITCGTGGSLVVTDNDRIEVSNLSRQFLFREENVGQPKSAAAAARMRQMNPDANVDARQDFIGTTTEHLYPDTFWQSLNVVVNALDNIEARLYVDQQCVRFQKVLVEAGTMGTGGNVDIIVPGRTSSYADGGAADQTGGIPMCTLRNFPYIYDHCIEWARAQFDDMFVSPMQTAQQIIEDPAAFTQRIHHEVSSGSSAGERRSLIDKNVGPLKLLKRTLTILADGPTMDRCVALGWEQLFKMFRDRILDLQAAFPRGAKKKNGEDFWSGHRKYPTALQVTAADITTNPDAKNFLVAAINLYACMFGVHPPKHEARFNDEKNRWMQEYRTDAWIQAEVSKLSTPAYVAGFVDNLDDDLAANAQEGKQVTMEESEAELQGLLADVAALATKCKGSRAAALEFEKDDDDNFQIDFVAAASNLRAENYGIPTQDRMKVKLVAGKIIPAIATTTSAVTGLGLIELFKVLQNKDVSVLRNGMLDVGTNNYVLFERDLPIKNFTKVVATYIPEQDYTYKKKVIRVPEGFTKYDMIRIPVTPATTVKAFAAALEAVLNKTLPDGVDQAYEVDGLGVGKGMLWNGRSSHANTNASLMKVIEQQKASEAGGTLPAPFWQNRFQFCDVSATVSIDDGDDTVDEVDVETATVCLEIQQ
# [3] = molecular target: Sialic acid-binding Ig-like lectin 9 (Homo sapiens) (UniProt Q9Y336); experiment: Hs-Siglec9 ALPHAscreen SOP 20170721; settings: 10 µM
# Trypanosoma cruzi = experiment: Trypanosoma cruzi phosphomannomutase and mannose-1-phosphate guanylyltransferase assay; assay type: functional; settings: 10 µM
# [4] = molecular target: T2, Arginase-2, mitochondrial (Homo sapiens) (UniProt P78540); experiment: in vitro enzyme assay to detect the production of urea directly proportional to the activity of Arginase II; assay type: functional; settings: 33.3 µM; further: in the data most compounds retested in dose-response had high values
# T2 sequence (whole entry): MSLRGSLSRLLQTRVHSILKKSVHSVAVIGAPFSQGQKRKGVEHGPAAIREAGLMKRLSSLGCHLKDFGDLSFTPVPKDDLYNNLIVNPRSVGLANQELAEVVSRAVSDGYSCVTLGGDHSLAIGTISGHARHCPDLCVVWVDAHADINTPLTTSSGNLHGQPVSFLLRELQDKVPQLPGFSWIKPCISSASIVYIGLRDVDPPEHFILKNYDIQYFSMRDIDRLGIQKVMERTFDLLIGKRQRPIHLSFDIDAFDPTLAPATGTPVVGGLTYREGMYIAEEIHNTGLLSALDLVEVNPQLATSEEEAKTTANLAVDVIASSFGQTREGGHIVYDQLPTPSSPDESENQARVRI
# [5] = molecular target: T3, Proteasome subunit beta (Trypanosoma cruzi) (UniProt O96673); experiment: Trypanosoma cruzi proteasome chymotrypsin-like activity (TcProtChymo) assay.; further: in the data most compounds retested in dose-response had high values; assay type: functional; settings: 9.37 µM
# T3 sequence (whole entry): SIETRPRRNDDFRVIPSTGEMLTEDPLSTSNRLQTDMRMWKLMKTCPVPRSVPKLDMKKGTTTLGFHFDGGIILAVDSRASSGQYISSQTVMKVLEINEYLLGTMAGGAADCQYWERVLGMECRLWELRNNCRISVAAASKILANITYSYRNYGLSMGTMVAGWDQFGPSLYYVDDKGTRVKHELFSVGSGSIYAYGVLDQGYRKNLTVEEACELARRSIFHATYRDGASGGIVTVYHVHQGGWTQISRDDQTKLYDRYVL
# Homo sapiens = species: Homo sapiens; experiment: To identify inhibition of the IFN signalling (Jak-Stat) pathway via expression of an eGFP reporter gene under the control of an IFN-stimulated response element (ISRE) containing MxA promoter.; assay type: functional; settings: 30 µM
# [6] = molecular target: T4, Tyrosyl-tRNA synthetase, putative (Trypanosoma cruzi (strain CL Brener)) (UniProt Q4DSP6); experiment: Trypanosoma cruzi tyrosyl tRNA synthetase (TcYRS) _High Tyrosine SOP; assay type: functional; settings: 30 µM; further: in the data most compounds retested in dose-response had high values
# T4 sequence (whole entry): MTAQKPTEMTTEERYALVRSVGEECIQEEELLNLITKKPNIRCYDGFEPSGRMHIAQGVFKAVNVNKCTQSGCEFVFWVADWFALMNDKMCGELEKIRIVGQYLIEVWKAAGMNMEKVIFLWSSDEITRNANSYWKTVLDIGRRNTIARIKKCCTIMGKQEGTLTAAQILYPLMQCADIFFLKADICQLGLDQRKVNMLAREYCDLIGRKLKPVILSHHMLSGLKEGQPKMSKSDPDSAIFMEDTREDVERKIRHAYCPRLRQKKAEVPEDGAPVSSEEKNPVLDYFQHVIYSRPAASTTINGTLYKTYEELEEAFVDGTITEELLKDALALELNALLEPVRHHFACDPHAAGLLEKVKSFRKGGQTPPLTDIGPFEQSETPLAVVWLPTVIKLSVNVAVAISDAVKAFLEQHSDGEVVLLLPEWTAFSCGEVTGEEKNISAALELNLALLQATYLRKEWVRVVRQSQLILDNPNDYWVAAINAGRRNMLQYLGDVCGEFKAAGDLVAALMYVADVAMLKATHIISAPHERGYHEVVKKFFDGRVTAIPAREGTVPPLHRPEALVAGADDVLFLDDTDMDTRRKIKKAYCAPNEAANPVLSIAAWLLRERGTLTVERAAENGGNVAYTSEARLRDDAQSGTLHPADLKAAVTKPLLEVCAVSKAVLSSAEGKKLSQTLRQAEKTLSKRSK
# [7] = molecular target: T4, Tyrosyl-tRNA synthetase, putative (Trypanosoma cruzi (strain CL Brener)); experiment: Trypanosoma cruzi tyrosyl tRNA synthetase (TcYRS) SOP; assay type: functional; settings: 30 µM
# [8] = molecular target: Chromo domain-containing protein 1 (Saccharomyces cerevisiae (strain ATCC 204508 / S288c) (Baker's yeast)) (UniProt P32657); experiment: ScCHD-1 Enzyme Inhibition Assay; assay type: functional; settings: 30 µM; further: in the data most compounds retested in dose-response had high values
# Chain of Chromo domain-containing protein 1 (Saccharomyces cerevisiae (strain ATCC 204508 / S288c) (Baker's yeast)) (P32657 whole entry, the tested form may be a part): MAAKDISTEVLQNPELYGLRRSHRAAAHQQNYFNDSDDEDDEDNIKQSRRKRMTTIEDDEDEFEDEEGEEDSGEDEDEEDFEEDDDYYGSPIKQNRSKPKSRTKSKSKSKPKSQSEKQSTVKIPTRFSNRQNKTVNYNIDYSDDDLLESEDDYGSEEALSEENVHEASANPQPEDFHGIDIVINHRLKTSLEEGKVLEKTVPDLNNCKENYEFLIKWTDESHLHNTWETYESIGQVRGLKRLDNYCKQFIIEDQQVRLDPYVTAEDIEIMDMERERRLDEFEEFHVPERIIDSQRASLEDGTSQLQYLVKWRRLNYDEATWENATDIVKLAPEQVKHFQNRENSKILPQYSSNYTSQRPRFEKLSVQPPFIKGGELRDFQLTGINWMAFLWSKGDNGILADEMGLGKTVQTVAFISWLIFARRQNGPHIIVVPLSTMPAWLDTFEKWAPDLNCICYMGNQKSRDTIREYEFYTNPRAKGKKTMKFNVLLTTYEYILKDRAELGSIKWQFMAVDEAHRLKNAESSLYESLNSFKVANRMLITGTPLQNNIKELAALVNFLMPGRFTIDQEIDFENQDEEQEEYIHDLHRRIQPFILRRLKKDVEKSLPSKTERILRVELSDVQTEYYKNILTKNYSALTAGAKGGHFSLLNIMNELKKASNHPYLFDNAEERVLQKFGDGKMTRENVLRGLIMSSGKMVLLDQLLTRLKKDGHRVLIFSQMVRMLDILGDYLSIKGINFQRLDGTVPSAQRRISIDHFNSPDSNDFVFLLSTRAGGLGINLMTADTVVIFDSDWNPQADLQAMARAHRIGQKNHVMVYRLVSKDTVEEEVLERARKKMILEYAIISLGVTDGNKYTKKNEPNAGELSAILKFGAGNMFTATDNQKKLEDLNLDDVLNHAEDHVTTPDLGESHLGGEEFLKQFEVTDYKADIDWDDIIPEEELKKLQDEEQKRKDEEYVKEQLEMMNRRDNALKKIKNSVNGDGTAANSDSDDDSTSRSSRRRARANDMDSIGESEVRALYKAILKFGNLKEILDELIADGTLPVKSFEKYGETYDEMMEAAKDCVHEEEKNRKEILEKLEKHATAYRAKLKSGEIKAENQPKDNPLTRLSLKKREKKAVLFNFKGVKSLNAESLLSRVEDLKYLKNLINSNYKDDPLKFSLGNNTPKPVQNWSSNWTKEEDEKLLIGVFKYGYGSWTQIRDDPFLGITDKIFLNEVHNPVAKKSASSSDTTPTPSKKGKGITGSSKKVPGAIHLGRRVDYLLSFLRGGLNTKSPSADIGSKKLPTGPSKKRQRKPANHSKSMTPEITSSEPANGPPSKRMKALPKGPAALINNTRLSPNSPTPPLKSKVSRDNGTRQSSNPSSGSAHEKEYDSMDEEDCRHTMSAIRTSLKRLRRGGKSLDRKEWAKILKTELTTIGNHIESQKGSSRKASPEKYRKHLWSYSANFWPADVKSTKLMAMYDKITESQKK
# Chain of Sialic acid-binding Ig-like lectin 9 (Homo sapiens) (Q9Y336 whole entry): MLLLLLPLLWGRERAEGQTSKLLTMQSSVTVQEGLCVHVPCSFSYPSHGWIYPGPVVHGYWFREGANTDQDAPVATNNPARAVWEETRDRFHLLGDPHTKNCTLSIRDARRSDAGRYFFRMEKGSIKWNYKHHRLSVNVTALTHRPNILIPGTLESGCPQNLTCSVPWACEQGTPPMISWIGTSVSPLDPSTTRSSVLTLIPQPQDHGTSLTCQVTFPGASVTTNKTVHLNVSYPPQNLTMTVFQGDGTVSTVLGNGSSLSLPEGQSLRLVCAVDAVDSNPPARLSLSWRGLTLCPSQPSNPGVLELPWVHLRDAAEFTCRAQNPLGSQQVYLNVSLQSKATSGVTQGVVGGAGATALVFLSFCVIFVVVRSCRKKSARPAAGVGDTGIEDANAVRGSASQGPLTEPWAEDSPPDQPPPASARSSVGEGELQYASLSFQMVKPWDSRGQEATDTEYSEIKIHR
# Chain of Protein translocase subunit SecA (Escherichia coli (strain K12)) (P10408 whole entry): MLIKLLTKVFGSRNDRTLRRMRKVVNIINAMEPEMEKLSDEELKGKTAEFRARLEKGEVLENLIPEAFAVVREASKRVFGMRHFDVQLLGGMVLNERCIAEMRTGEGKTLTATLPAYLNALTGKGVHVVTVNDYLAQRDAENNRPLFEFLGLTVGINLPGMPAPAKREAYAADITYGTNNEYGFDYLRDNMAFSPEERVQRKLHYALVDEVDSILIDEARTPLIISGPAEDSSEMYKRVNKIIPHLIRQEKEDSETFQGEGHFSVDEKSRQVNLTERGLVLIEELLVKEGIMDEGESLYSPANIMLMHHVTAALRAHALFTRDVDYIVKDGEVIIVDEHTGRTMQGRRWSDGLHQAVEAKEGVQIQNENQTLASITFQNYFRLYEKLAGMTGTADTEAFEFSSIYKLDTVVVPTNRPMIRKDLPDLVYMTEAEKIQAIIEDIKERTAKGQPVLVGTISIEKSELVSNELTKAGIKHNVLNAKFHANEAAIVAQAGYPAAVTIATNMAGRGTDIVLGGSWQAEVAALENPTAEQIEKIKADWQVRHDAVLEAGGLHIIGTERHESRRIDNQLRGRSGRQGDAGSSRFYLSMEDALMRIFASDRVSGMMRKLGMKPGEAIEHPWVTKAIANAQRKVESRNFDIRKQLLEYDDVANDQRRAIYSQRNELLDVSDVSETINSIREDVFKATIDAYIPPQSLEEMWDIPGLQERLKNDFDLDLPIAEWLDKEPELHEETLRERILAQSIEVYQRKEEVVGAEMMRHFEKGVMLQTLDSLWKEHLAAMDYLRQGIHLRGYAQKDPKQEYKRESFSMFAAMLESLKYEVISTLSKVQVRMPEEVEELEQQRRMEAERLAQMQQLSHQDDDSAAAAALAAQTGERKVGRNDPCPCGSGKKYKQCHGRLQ
SMILES,Percent Effect [1],Percent Effect [2],Percent Effect [3],Percent Effect (Trypanosoma cruzi),Percent Effect [4],Percent Effect [5],Percent Effect (Homo sapiens),Percent Effect [6],Percent Effect [7],Percent Effect [8]
CCc1nc(C)ncc1C(=O)N1CCCC(n2nc(C)nc2C)C1 (stereo not given),-0.229%,-53.9%,-2.48%,8.92%,-3.69%,0.0853%,-15.3%,-3.35%,6.02%,-2.45%
CNC(=O)COc1ccccc1CNC1CCc2ncnn2C1 (stereo not given),-1.08%,2.56%,-25.1%,6.67%,-1.23%,18.7%,13.3%,6.22%,20.5%,44.8%
CC(C)c1cc(NC(=O)CN2CCC(N3CCCCC3)CC2)on1,-2.28%,20.8%,11.8%,6.53%,-1.43%,9.3%,-6.15%,11.8%,32.9%,-5.62%
Cc1cncc(C2CCCN(Cc3cccn3C)C2)n1 (stereo not given),-2.21%,12%,2.11%,-0.592%,-6.64%,10.5%,6.97%,9.52%,12.5%,-15.4%
COc1ccc(C(N)c2cccc(S(C)(=O)=O)c2)cc1 (stereo not given),-6.1%,18.7%,7.33%,2.41%,-6.65%,4.83%,9.08%,4.74%,15.4%,-12.4%
O=C(c1ccccn1)N1Cc2nccn2CC(CN2CCOCC2)C1 (stereo not given),-4.41%,9.09%,-2.41%,-2.63%,5.67%,8.56%,4.82%,12.1%,15.4%,1.74%
Cc1cc(C)n(CC2CCCCN2C(=O)c2ccc3c(c2)OCO3)n1 (stereo not given),-0.864%,5.33%,-0.84%,-6.22%,1.33%,7.38%,8.9%,2.63%,10.3%,-0.951%
COc1cc(CNCc2ccc(NC(=O)NC(C)C)cc2)cc(OC)c1,-1.27%,15.6%,5.02%,6.9%,10.4%,16.1%,33.6%,8.82%,30.6%,-10.7%
CNc1snc(C)c1C(=O)N1CCCC(n2nc(C)cc2C)C1 (stereo not given),-9.36%,13.3%,16.1%,6.02%,-3.1%,5.68%,-7.89%,4.74%,15.4%,-14.8%
CC(C)NC(=O)C(c1ccccc1)N1CCn2c(nnc2C2CC2)C1 (stereo not given),-3.99%,15.4%,-10.1%,7.61%,-2.87%,4.86%,4.59%,3.35%,20.5%,-5.56%
N#Cc1ccccc1C(=O)N1C[C@H](CO)C[C@H](CN2CCCC2)C1,-4.41%,-54%,7.55%,6.69%,16.4%,5.65%,-3.94%,2.66%,9.76%,-1.92%
